RMI-FANCM inh: RMI-FANCM interaction inhibition; Fluorescence polarization, RMI core complex with F-MM2 peptide; stronger effect = lower value; FP signal (polarization) at 33 µM; 70,000 compounds, 0.58% hits; in the data active = FP signal below about 40
Starred values were filed as active, the others as inactive; ! = not confirmed by another sample. The entries come from a sample that favours hits as a whole.

SMILES	RMI-FANCM inh
C#CCn1c(=NC(=O)c2ccn(CC)n2)sc2cc(S(N)(=O)=O)ccc21	64
CCOc1cccc2sc(N(Cc3cccnc3)C(=O)Cc3ccc(F)cc3)nc12	83
CCCc1ccc(S(=O)(=O)NCC2CCN(C3CCCC3)CC2)cc1	82
Cc1cc(C)c(C#N)c(N2CCN(c3ccccc3)CC2)n1	50
COc1ccc(-c2ccc(=O)n(CCCC(=O)Nc3ccc(C(N)=O)cc3)n2)cc1OC	73
CCOC(=O)c1nn(-c2ccccc2C)c(=O)cc1OCc1c(F)cccc1Cl	52
Cn1c(=O)c2c(O)c(C=Nc3cccc(Cl)c3Cl)c(=O)n(C)c2n(C)c1=O	45
COC(=O)c1ccccc1OC1OC(CO)C(O)C(O)C1O (stereo unspecified)	61
COc1cn(CC(=O)NCc2ccc(C)cc2)c(CN2CCC(C)CC2)cc1=O	59
CC(=O)N1CCc2ccc(NC(=O)c3ccc(F)cc3Cl)cc21	65
CC(C)CNC(=O)Nc1c[nH]c2ccccc12	60
CCOc1cc(-c2nnc(NC(=O)c3ccccc3Br)o2)cc(OCC)c1OCC	61
O=C(Nc1sc2ccccc2c(=O)c1-c1cccs1)c1ccc([N+](=O)[O-])cc1	-19*
O=C(Cc1ccccc1)NN1C(=O)/C(=C/c2cccc([N+](=O)[O-])c2)SC1=S	59
Cc1ccc(-c2csc(NC(=O)c3ccc([N+](=O)[O-])s3)n2)cc1	55
COc1ccccc1NC(=S)NNC(=O)CSc1ccccc1[N+](=O)[O-]	55
C/C(=N/NC(N)=S)c1cccnc1	56
Cn1cc(Cl)c(/C=N\OC(=O)Nc2ccc(Cl)cc2)n1	63
O=[N+]([O-])c1ccccc1-c1ccc(-c2nnc(-c3ccco3)o2)o1	25*
CC(=O)Oc1cc2c(c(C)c1OC(C)=O)CC1OC13[C@@]2(C)CC[C@@]1(C)C2C[C@](C)(C(=O)O)CC[C@]2(C)CC[C@]31C (stereo partly specified)	54
Cc1cc2c3c(c1)c(O)c(-c1ccccc1)c(=O)n3CCC2	62
Cc1ccc(-c2csc(NC(=O)c3nc4ccccc4s3)n2)o1	111
CCOC(=O)c1sc(NC(=O)c2cc(=O)c3ccccc3o2)cc1C	62
Cn1c(=O)c2c(O)c(C=NCc3ccccc3)c(=O)n(-c3ccccc3)c2n(C)c1=O	56
COc1ccc(N2C(=O)C3C4C=CC(O4)C3C2=O)cc1 (stereo unspecified)	56
SMILES	RMI-FANCM inh
Cc1nnc(NC(=O)CSc2nnc(NC(=O)CC(C)C)s2)s1	71
Cc1ccc(N2CCN(S(=O)(=O)c3cc(Cl)ccc3Cl)CC2)c(C)c1	64
CCOC(=O)N1CCc2c(sc(N)c2-c2nc3ccccc3s2)C1	76
O=C1NC(=Nc2ccccc2)S/C1=C/C=C/c1ccco1	27*
Cc1cc(NC(=O)c2cc(=O)c3ccccc3o2)n(-c2nc3c(c(=O)[nH]2)CCC3)n1	9*
Cc1cc(-c2ccccc2)nc(SCC(=O)Nc2cccc(C(F)(F)F)c2)n1	59
Cc1c(C)c2c(c(C)c1O)CC[C@@](C)(CCC[C@H](C)CCC[C@H](C)CCCC(C)C)O2	62
O=[N+]([O-])c1ccc(Sc2ccccc2)c(Cl)c1	53
CCn1ccc(C(=O)Nc2nnc(-c3ccc(S(=O)(=O)N(C)C)cc3)o2)n1	62
Cc1nnc(NC(=O)CSc2nnc(NC(=O)NC(C)(C)C)s2)s1	56
O=C(Oc1ccc(NS(=O)(=O)c2ccc3ccccc3c2)cc1Cl)c1ccccc1	29*
O=S(=O)(c1cccs1)N1CCOC(c2ccccc2)C1 (stereo unspecified)	65
CC1(C)CC(=O)c2c(nc3sc(C(=O)NCC4CCCO4)c(N)c3c2-c2ccccc2)C1 (stereo unspecified)	53
CCOC(=O)N1CCN(C(c2ccncc2)c2c(C)[nH]c3ccccc23)CC1 (stereo unspecified)	58
CCc1nn(C)c2c(=O)c(=O)c2n(C)[nH]1	32*
OCc1ccccc1O[C@@H]1O[C@H](CO)[C@@H](O)[C@H](O)[C@H]1O	59
CNC(=O)Cn1cc(-c2nnc(C)o2)c2ccccc21	68
O=C(O)c1cccc(Nc2nc3ccccc3nc2NS(=O)(=O)c2ccc(F)cc2)c1	58
Fc1ccc(-c2nc(=S)c3c([nH]2)Oc2ccc(Br)cc2C3)cc1	26*
O=C(O)c1ccc2c(c1)OCCO2	53
O=C(NCCn1ncccc1=O)Nc1ccc2c(c1)OCO2	64
NC(=O)Cc1csc(Nc2cccc(C(F)(F)F)c2)n1	29*
CC(=O)Nc1cccc(NC(=O)C(=O)NC2CCCC2)c1	56
Cc1ccc(C)c(S(=O)(=O)N=C2C=C(Br)C(=O)c3ccccc32)c1	-1*
Cc1nccc(-c2sc(-c3cccs3)nc2C)n1	55
SMILES	RMI-FANCM inh
NC[C@@H]1O[C@H](O[C@@H]2[C@@H](CO)OC(O[C@@H]3[C@@H](O)[C@H](N)C[C@H](N)[C@H]3O[C@H]3O[C@H](CO)[C@@H](O)[C@H](O)[C@H]3N)[C@@H]2O)[C@H](N)[C@@H](O)[C@@H]1O (stereo partly specified)	58
CC(CCc1ccccc1)NC(=O)CCc1csc(NC(=O)Nc2ccccc2)n1 (stereo unspecified)	67
CCCCCCCCOc1ccc(/C=N\NC(=O)NC23CC4CC(C2)CC(c2ccc(C)cc2)(C4)C3)cc1	64
O=C(COc1ccc2ccccc2c1)Nc1ccc(N2CCCCS2(=O)=O)cc1	54
C=CCN1CC(c2nc3ccccc3n2Cc2c(Cl)cccc2Cl)CC1=O (stereo unspecified)	64
CCOC(=O)/C(=N\O)C1=CSC2=NNC(c3ccc(Cl)cc3)N12 (stereo unspecified)	56
Cc1coc(C)c1C(=O)O	57
Cc1cc(C)c2nc(C)cc(NC(=O)Cc3cccs3)c2c1	32
COc1ccc(-c2nn(-c3ccccc3)cc2/C=C2\SC(=O)NC2=S)cc1	27*
Cc1ccc(C(N=C=S)=NCc2ccc([N+](=O)[O-])cc2)cc1	66
COc1ccc(C2CC(=O)N(Cc3ccc([N+](=O)[O-])cc3)c3ccccc3S2)cc1OC (stereo unspecified)	59
O=C(/C=C/c1ccco1)c1c(-c2ccccc2)c2cc(Cl)ccc2[nH]c1=O	0*
CC(=O)c1cccc(N2C(=O)c3cccc([N+](=O)[O-])c3C2=O)c1	29*
CC(C)S(=O)(=O)Nc1ccc2c(c1)NC(=O)C(C)(C)CO2	70
Cc1cc(-c2ccccc2)nc2oc3c(SCC(=O)c4ccc(-c5ccccc5)cc4)ncnc3c12	32*
Cc1ccc(CNC(=O)C(=O)NCCCc2ccc(N(C)C)cc2)cc1	66
COC(=O)c1sc2ccccc2c1NC(=S)NC(=O)c1ccc(Cl)cc1	63
CN(C)c1ccc(C2=CC(C3CC3)=C(C#N)C(=C(C#N)C#N)N2)cc1	31*
CNC(=O)Cc1csc(Nc2ccc(OC(F)(F)F)cc2)n1	61
Cc1cc(NC(=O)C(=O)c2c[nH]c3ccccc23)n(-c2nc3c(c(=O)[nH]2)CCC3)n1	47
NC(=O)c1ccc[n+](CC(=O)c2ccc(Cl)c(Cl)c2)c1	62
CCN(CC)c1ccc(C=Nc2sc3c(c2C#N)CCCC3)c(O)c1	18*
Cc1ccc(NC(=O)C(=O)NCC(c2ccc3c(c2)CCN3C)N2CCCCC2)cc1C (stereo unspecified)	50
Cc1cc(SCC(N)=O)nc2ccccc12	71
Cc1ccc(C)c(CN2CCCN(CC(=O)Nc3cccc(C(F)(F)F)c3)S2(=O)=O)c1	73
SMILES	RMI-FANCM inh
Cn1c2c(c(=O)n(C)c1=O)C(c1cccc(F)c1)C1=C(CC(C)(C)CC1=O)N2 (stereo unspecified)	-8*
Fc1ccc(N=Cc2ccc3c(c2)OCO3)cc1	54
Cc1nn(C2CCS(=O)(=O)C2)c2nc(-c3ccc(F)cc3)cc(C(=O)N3CCOCC3)c12 (stereo unspecified)	66
Cn1cccc1C(CNC(=O)C1CC1)N1CCCC1 (stereo unspecified)	62
O=C(CN1CCN(CCN2C(=O)c3cccc4cccc(c34)C2=O)CC1)c1ccc(F)cc1	63
O=C(COC(=O)C1CCN(S(=O)(=O)c2ccc3ccccc3c2)CC1)c1ccccc1	71
Cc1cc(=O)oc2cc(O)ccc12	51
Cc1ccnc(NC(c2ccco2)c2c(C)[nH]c3ccccc23)c1 (stereo unspecified)	88
COc1ccc(-c2nc(SC(CC(=O)NCCc3ccccc3)c3cccs3)n[nH]2)cc1 (stereo unspecified)	53
CCOC(=O)c1c(NC(=S)NC(=O)c2sc3ccccc3c2Cl)sc2c1CCC2	59
CC(=O)N1CCc2c(sc(NC(=O)c3c(F)cccc3F)c2-c2nc3ccccc3s2)C1	90
